Rows were chosen to be rich in hits. Some 2.4% of all compounds tested hit in one or more screens of this group.
NOD2 RIPK2 PPI – inhibitors of human NOD2-RIPK2 interaction. inhibition, % at 4.98 µM. CHO BLA complementation NOD2-RIPK2, CCF4 ratio. 360,000 tested, 0.38% active. O43353; in the data active = inhibition above about 21%;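 note: 0% = vehicle only and 100% = reference blocker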
TLR9-MyD88 inh – inhibitors of human TLR9-MyD88 binding | 340,000 tested, 0.21% active | AID 504734 | CHO BLA complementation TLR9-MyD88, CCF4 FRET ratio | inhibition, % at 4.98 µM;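 active = inhibition above the mean over all tested compounds plus 3 SD, cut at about 21% in these data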;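 note: 0% = DMSO only wells and 100% = clavulanate BLA inhibitor control wells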
ABHD5-PLIN5 inh – blocks binding of human ABHD5 to perilipin-5 | 360,000 tested, 0.78% active | Q00G26+Q8WTS1 | Split G. princeps luciferase complementation, luminescence, 4 h | inhibition, % at 4 µM;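 active = inhibition above the mean inhibition across every tested compound plus 3 SD, cut at about 22% in these data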;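 note: 0% = DMSO only wells and the 100% control is not disclosed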
Target sequence (Q00G26 whole entry, looked up): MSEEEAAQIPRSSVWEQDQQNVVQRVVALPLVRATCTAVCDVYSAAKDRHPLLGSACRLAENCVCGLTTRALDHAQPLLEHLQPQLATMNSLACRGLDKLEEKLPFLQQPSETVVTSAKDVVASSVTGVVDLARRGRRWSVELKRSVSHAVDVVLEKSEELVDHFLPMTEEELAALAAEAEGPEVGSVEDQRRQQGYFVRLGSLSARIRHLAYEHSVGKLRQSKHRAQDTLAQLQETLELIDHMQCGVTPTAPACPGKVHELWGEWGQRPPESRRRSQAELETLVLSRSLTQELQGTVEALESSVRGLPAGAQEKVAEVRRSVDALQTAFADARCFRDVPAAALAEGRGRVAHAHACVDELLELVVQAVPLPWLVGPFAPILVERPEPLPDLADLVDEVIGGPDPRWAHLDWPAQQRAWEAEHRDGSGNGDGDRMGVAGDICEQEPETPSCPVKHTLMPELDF
Target sequence (Q8WTS1 whole entry, looked up): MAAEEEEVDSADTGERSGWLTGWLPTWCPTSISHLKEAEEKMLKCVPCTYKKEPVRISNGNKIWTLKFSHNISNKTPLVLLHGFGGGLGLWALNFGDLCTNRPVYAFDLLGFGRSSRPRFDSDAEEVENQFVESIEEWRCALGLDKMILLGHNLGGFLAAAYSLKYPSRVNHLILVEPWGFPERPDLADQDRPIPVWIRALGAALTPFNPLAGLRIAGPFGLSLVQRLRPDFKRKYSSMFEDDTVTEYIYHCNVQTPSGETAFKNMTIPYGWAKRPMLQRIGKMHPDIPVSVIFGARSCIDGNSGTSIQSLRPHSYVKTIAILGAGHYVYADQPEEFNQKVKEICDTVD
CRFR2-BP antag – CRF-BP/CRF-R2 complex antagonism; HEK293 CRF-R2/CRF-BP, CRF-induced calcium fluorescence; inhibition, % at 11.8 µM; AID 588475; 350,000 tested, 0.59% active;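 active = inhibition of the ligand-induced calcium signal above about 50% at the single tested concentration, limit read from the data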
HTR2A ag – activates the mouse 5-HT2A serotonin receptor; activation, % at 7.6 µM; CHO-K1 mHTR2A beta-arrestin complementation, luminescence; percent of 30 µM serotonin response; 360,000 tested, 0.66% active; AID 624169;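 active = activation above a run cutoff, the mean activation of all tested compounds plus 3 SD, cut at about 14% in these data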;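 note: 0% = plate median of compound wells and 100% = 30 µM serotonin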
TLR4-MyD88 BLA – blocks binding of human TLR4 to MyD88; O00206+Q99836; HeLa CL3-4 TLR4/MyD88 BLA complementation, FRET ratio; inhibition, % at 8.4 µM; 200,000 tested, 0.18% active; in the data active = inhibition above about 25%;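 note: 0% = vehicle and 100% = reference inhibitor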
ABHD5-PLIN5 conf – ABHD5-PLIN5 interaction inhibition, confirmed | shares compounds with ABHD5-PLIN5 inh | biochemical ABHD5-PLIN5 interaction, luminescence | inhibition, % at 4 µM | 2,200 tested, 67% active | AID 651612; in the data active = inhibition above about 23%;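 note: 0% = DMSO vehicle wells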
HNF4 counter – active in HNF4 split-luciferase counter-screen for ABHD5-PLIN5 inhibitors; shares compounds with ABHD5-PLIN5 inh; HNF4 dimerization, luminescence, biochemical; inhibition, % at 4 µM; 2,200 tested, 77% active;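 active = mean inhibition across replicate wells exceeding the computed hit threshold, cut at about 13% in these data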;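 note: light from luciferase halves that rejoin when HNF4 fusion proteins dimerize; 0% = DMSO only wells and the 100% control is not given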
An asterisk follows results filed as active; · = no result given.

SMILES | NOD2 RIPK2 PPI | TLR9-MyD88 inh | ABHD5-PLIN5 inh | CRFR2-BP antag | HTR2A ag | TLR4-MyD88 BLA | ABHD5-PLIN5 conf | HNF4 counter
CCN(CC)CCCNC(=O)CSc1c2c(nc3cc(Cl)ccc13)CCCC2 | 1 | -8 | 29* | -8 | -1 | 16 | 39* | 28*
CC(C)CCN1C(=O)c2ccccc2C1c1nnnn1-c1ccc2c(c1)OCCO2 (stereo not given) | -12 | · | -10 | · | -2 | · | · | ·
O=S(=O)(c1cccc2cccnc12)N1CCN(c2ccc(F)cc2)CC1 | -10 | -6 | -1 | -5 | -5 | 3 | · | ·
O=C(/C=C\c1cccs1)c1c(O)ccc2ccc(=O)oc12 | -13 | -4 | 25* | -26 | -8 | 16 | 34* | 37*
CCc1ccc(/C=C/C(=O)c2ccc(S(=O)(=O)N(C)C)cc2)cc1 | -4 | 2 | 41* | -72 | -1 | 2 | 92* | 83*
CCC(=O)Nc1cccc(C(=O)/C=C/c2ccc(F)cc2)c1 | 19 | 2 | 46* | -36 | 1 | -4 | 92* | 85*
CCCC(=O)N1CCN(Cc2ccc3c(c2)OCO3)CC1 | -7 | -3 | 5 | 20 | 8 | 9 | · | ·
COc1ccc(C(C)(O)c2nc(-c3ccc(N(C)C)cc3)cs2)cc1 (stereo not given) | 0 | · | -7 | · | -2 | · | · | ·
CNc1ccc(Br)cc(C(=O)/C=C/c2cccc(OC)c2)c1=O | 2 | 1 | 30* | 2 | 6 | 2 | 65* | 49*
Cc1cc2oc(=O)sc2cc1NS(=O)(=O)c1ccccc1 | -8 | -3 | 39* | 0 | -2 | · | -72 | -27
Cc1ccc(CNC(=O)CC(C)S(=O)(=O)c2ccc3c(c2)NC(=O)CS3)o1 (stereo not given) | -16 | -10 | 38* | -10 | -2 | · | 12 | 22*
O=C(NCCN1CCC(n2c(=O)[nH]c3ccccc32)CC1)c1ccccc1C(F)(F)F | 6 | · | -4 | · | -2 | · | · | ·
COc1ccc(CN=C2Nc3ccccc3CS2)cc1 | -3 | -6 | 37* | 22 | 2 | -10 | 3 | 3
CCC(=O)Nc1nnc(S(=O)(=O)N(C)Cc2ccco2)s1 | -10 | 9 | 11 | 1 | -1 | · | · | ·
Nc1sccc1C(=O)N1CCN(c2ccccc2)CC1 | 2 | · | 30* | · | 3 | · | 1 | 42*
COC1=CC(=O)C=C(OC)C1=O | 22* | 15 | 79* | -15 | 8 | · | 88* | 105*
CC(/C=C/c1cccc([N+](=O)[O-])c1)=N/NC(=O)c1cccnc1 | -10 | 0 | 29* | -18 | -5 | 2 | 20 | 16*
COc1ccc(CCNC(=O)c2cc([C@@H](NC(=O)OC(C)(C)C)C(C)C)sc2N)cc1OC | -3 | · | -10 | · | -3 | · | · | ·
O=C(/C=C/c1cccc([N+](=O)[O-])c1)c1cccs1 | 1 | 8 | 74* | 15 | -5 | 11 | 97* | 102*
CCOc1ccc(C(c2c(O)nc(SC)[nH]c2=O)c2c(O)nc(SC)[nH]c2=O)cc1 | 0 | · | 34* | 0 | 0 | · | 83* | 77*
CCn1ccnc1CNC(=O)C1CCC(=O)N(Cc2ccccc2F)C1 (stereo not given) | -2 | 9 | 1 | 10 | -1 | · | · | ·
CCc1ccc(OCC(=O)NNC(=O)c2cnccn2)c(Br)c1 | 5 | -7 | 8 | -4 | 0 | · | · | ·
CC1(C(=O)Nc2cnc3ccccc3c2)CCN1Cc1ccccc1Cl (stereo not given) | 0 | · | -7 | · | -3 | · | · | ·
Cc1ccc(C(=O)COC(=O)COc2ccccc2[N+](=O)[O-])s1 | -13 | -10 | -3 | -10 | -3 | · | · | ·
Cc1ccc(F)c(S(=O)(=O)NC(=O)C2(C)CCN2C(=O)Cc2ccsc2)c1 (stereo not given) | -7 | · | -3 | · | 1 | · | · | ·
SMILES | NOD2 RIPK2 PPI | TLR9-MyD88 inh | ABHD5-PLIN5 inh | CRFR2-BP antag | HTR2A ag | TLR4-MyD88 BLA | ABHD5-PLIN5 conf | HNF4 counter
O=C1C(O)=C(O)C(=O)c2ccccc21 | -1 | -6 | 42* | -3 | 6 | · | 7 | 67*
CCc1nc2ccc(C(=O)Nc3ccc4c(c3)OCC(=O)N4)cn2c1N(CC)Cc1cccc(Br)c1 | -5 | · | -2 | · | -3 | · | · | ·
COc1ccc(Nc2c(-c3ccc(F)cc3)nc3nc(C)cc(C)n23)cc1 | -2 | · | 2 | · | -2 | · | · | ·
O=C(O)/C=C/C(=O)c1c(-c2ccccc2)[nH]c2ccccc12 | -2 | -16 | 62* | 3 | 10 | · | 96* | 94*
Cc1cccn2c(=O)nc(SCC(=O)Nc3cccc4ccccc34)nc12 | -4 | 0 | 104* | 9 | 1 | · | 1 | 0
CCOc1ccc(C(CN2CCOCC2)C(C)=O)cc1OC (stereo not given) | 17 | · | 34* | · | -5 | · | 12 | 57*
COc1cccc2sc(N(CCCN(C)C)C(=O)c3ccc(S(=O)(=O)N4CCc5ccccc5C4)cc3)nc12 | 13 | 3 | 22 | -8 | -4 | · | · | ·
O=C(Nc1cc(C(F)(F)F)cc(C(F)(F)F)c1)O[C@@H]1c2ccccc2[C@@H]2Cc3csc[n+]3[C@H]12 | -11 | · | -10 | · | -5 | · | · | ·
Cc1ccccc1C1NC(c2ccccc2C)C(C)C(=O)C1C (stereo not given) | -8 | -5 | -7 | 21 | 8 | · | · | ·
C/C(=N\NC(=O)CCc1ccccc1)C1C(=O)c2ccccc2C1=O | -9 | -5 | -3 | 4 | -4 | 0 | · | ·
COc1cc(C(C[N+](=O)[O-])c2c(N)n(C)c(=O)n(C)c2=O)ccc1O (stereo not given) | -5 | -13 | 45* | -2 | -9 | -5 | 37* | 55*
O=C(O)Cc1c[nH]c2ccc(O)cc12 | 2 | -8 | 38* | -23 | 4 | · | 7 | 39*
CC(=O)c1c(-c2ccccc2)[nH]c2ccccc12 | 3 | -15 | 2 | 4 | 4 | · | · | ·
COc1ccc(CCNC(=O)/C=C/c2ccc3ccccc3n2)cc1OC | -8 | 12 | 25* | -11 | -1 | · | 32* | 18*
CCOc1cc(/C=C/C(=O)c2ccc(OC)c(CN3CCOCC3)c2)cc(Br)c1O | 4 | 3 | 23* | -61 | -13 | · | 30* | 24*
CCOC(=O)/C=C1\CN(C(C)c2ccccc2)S(=O)(=O)c2ccccc21 (stereo not given) | 1 | -3 | 59* | -4 | -9 | · | 7 | 4
COc1cc(-c2cc(NC=O)c3ncc(-c4ccc(C(C)=O)cc4)n3c2)ccc1O | 0 | · | 7 | · | 3 | · | · | ·
